Out of some 53,000 sequences screened, about 3,700 (7%) were called active. The entries come from a sample that favours actives as a whole. Unmarked numbers belong to inactive results.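 Rule for the calls: active = gene knockdowns whose robust z-score for IL-1 alpha signal is at least 2 or at most -2, so actives lie on both sides; inactive = the rest.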

The nature of the assay: Components of the Cytosolic LPS Sensing Pathway: Gene Identification via Genome-wide siRNA Screen.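 Note: robust z of the log signal after scaling to non-targeting control siRNA wells of the plate.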 To be noted: RAW264.7 macrophages, IL-1a HTRF, actives lie on both sides, screened at 100 nM (by protocol), cells primed 5 h with Pam3CSK4 first. The essentials: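 Mouse macrophage line RAW264.7 is transfected with siRNA (100 nM final), grown 48h, primed with TLR ligand Pam3CSK4 5 h and given intracellular LipidA 24 h. IL-1a in supernatant is read by HTRF and viability by luminescence.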
As for GCCUUUGUGUUACAAUAUGTT against Fermt2, the z-score is 0.487.
With GCUAUUCAAUGGACCAGAATT against Olfr490, the z-score is -2.26 (active).
GGUGAAUAGAACAUCAUCUTT against Lrrc29: the z-score was -1.76.
On to CCUAUCAGACUGUAAUAAGTT against Kdm2b, for which the z-score was -0.404.
In the case of GGGUUUGGUCGUAAACAGCTT against Limd2, the z-score is -1.06.
The value for CCAGAUGCUCGAUUCAGUGTT against Crim1 was -0.44; that for GGGAAGCUUUACUUUUUAATT against Mapk4 was 2.05 (active); that for GCGAGAUUCUUGCUUACUCTT against Slc66a2 was -0.472.
With GGGACAUUAAUAAACCUGATT against Omg, the z-score was -0.269.
The same measure for GGCCUAAUUUCCUCUAAUATT against Padi1: 0.452; for CGACCAGAAGUGGUAUGUCTT against Adra2a: -1.03; for GCCCAUUAAUGCGUAUUUUTT against Mettl2: 1.22.
On to GGUGGAGAAGCUCAUUGCUTT against Zap70, for which the z-score was 0.444.
Consider GGCCAGAGACAGUUAUCUUTT against Sptssb, for which the z-score was 2.43 (active).
CCAUCGGGAUUGACUAUGGTT against Dnajc27: the z-score was -0.878.
CCUAAAGAAAGGUUAAAGATT against Sfr1: the z-score was -0.763.
As for GGUAGAUGAUAAUUUCACUTT against 4930595M18Rik, the z-score was -0.894.
In the case of GGAGGACCUUCAGAAACUCTT against Gdap2, the z-score is 1.14.
For GGAACUCAAAUUGAAAAGGTT against Manea, the z-score is -0.135.
Take GGUGUUCUUGAGCUGUGAGTT against Igfbp7: the z-score is -2.32 (active).
In the case of GCUUUUUAUCCGUGUCGAUTT against 4930474N05Rik, the z-score was 0.501.
Turning to GCCUGUGCAAAAAGUAGGGTT against Grasp, the z-score is -0.0182.
The same measure for CCCACUUACUUUUGAUGUUTT against Uba1: -0.232.
Regarding GCGAAGCGAAUCCUUUUUCTT against Fosl2, the z-score is 0.0982.
With GCAUGUAGUAUGGUAACACTT against Akr1b7, the z-score is -1.78.
For the sequence CCAACCUAUAAGUUAAUGATT against Mrps22, the z-score is -0.735.
The value for GCUAAAUUCUUUCCUGAAGTT against Rdx was -1; that for GGGACAAUGAAUGUGAUCUTT against Adam39 was -2.81 (active); that for GGCCAAGUGCACCAUCCUATT against Gng13 was -0.852.
With CGUGUGAAGCAGUUAUGAUTT against Pbx3, the z-score is 1.02.
As for GGAGCAUCAUUAUUCUGCATT against Gm527, the z-score was -0.0903.
As to GGCCGACAAUUUGUCAGUUTT against Uaca, the z-score is -1.19.
Regarding GGUUUGUCAAUGAUACUAATT against Adam17, the z-score was 2.49 (active).
As for GGCUAUCUGAUUUUUGUUGTT against Nlrp3, the z-score is -0.0259.
Turning to GGAGGGUGAAGAGAAUGGUTT against R3hdm2, the z-score is 1.14.
In the case of GGCAAUUGUCUCAUUCUGATT against Olfr631, the z-score was 0.806.
The value for GCAUUUUCUAGAUGGAAGCTT against Hao1 was 0.748; that for GGAUGGAUGUUUGCAUAAATT against Msx2 was 5.06 (active).
Turning to GGUUGGUUCUUACUUGAAATT against Mindy3, the z-score was 0.613.
Consider GGUCCAUGCUCUCAUGAGUTT against Batf2, for which the z-score was -1.34.
Regarding GGUGGAGACACUGAAGGUUTT against Akap1, the z-score was 0.314.
GCCUAUUGUCAGAAAAGUUTT against Usp4: the z-score is -0.385.
The same measure for GCAGUUCACGCAGUGGAAGTT against Fam25c: 1.3; for GGUGGAGUUUAAACUUACATT against Atp4b: 5.64 (active).
The value for GGAGUUUCAGCAGUCGUGATT against Prkrip1 was -0.94; that for CGCGGUGGAGCUUCGAGAATT against Nrtn was 0.374; that for “CCUCUCAAGAAAUCGUGCATT against Trim47” was 0.978.
The same measure for GCAGAGAUAAAUUGGAAAGTT against Art2b: 0.292; for GCAGAGAGAGCGUGAAUCCTT against AB124611: 0.598.
GCCAUCUGCUUUAACCUCUTT against Aebp2: the z-score is 0.238.
Regarding CCCGGUUGUCUGGAUAUGATT against Map3k3, the z-score was -2.39 (active).
The value for GUUGUCCAUAUCAUGUUUGTT against Olfr569 was 1.28; that for GGACCUGAACGAUCUCGUUTT against Cyp4a12a was 1.65; that for GGACACCAAUCACAUUUGATT against Cngb3 was -2.21 (active).
GGCAGAAUAUGAGUUUGAUTT against Camk1d: the z-score is -0.161.
Take GGCACAGACUAAGGUAUAGTT against Adra2c: the z-score is -1.51.
On to CCUUUAUUUCUGUGAAUCUTT against Olfr1467, for which the z-score was 0.631.
Regarding GGGAAAUUUAAAAACCUGGTT against Hoxa2, the z-score was -0.139.
Take GCUAUACAAAGGCUACUCUTT against Hectd3: the z-score is 0.379.
On to GGCAGAAAGACAUUUUCUUTT against Ift80, for which the z-score was -2.53 (active).
Consider GGCCAUGAUUUACGACGACTT against C1qtnf4, for which the z-score was -1.22.
The value for GGAUAGUUUUGUGUUUGAUTT against Gab2 was 0.932; that for GCAGUUAACUACGUUGCAATT against Zranb2 was -0.44; that for GGGAAAGUGUGUAAUAAAUTT against Egflam was -0.774.
The same measure for GGGUACCUGUCCAAGGUCATT against Mfn2: 0.849; for “GGGUGAAAAUGGCAUUGUUTT against Col1a2”: 0.56.
Turning to GCCAGGAAACGACAAUAAATT against Slc5a11, the z-score was 0.731.
As for GCUGUUCUAUCAGACCUUUTT against Cyp2b10, the z-score is -0.236.
Regarding GGCCUUACUCUUAAGUUCUTT against Brf1, the z-score is 3.7 (active).
With CCUCUUAAACAUGUCCUAGTT against Atp6v0a2, the z-score is -1.04.
For GGAGAUGUUGGACUUCAUGTT against Nxnl2, the z-score was -2.42 (active).
On to “GGUUCUUCGGCUUAUGUUGTT against Rgs7bp”, for which the z-score was 0.537.
For the sequence GGCAGAAAACAAGAUAAAGTT against Eif4h, the z-score was -0.325.
Take GGUAGCGAUGUUUUCUUAUTT against Nt5dc3: the z-score was 1.66.
As for GCUAAACACGCUGAAUAUUTT against Phf10, the z-score was 0.107.
For the sequence GCGACUCACUAUUUGGGCATT against Ell3, the z-score was 0.471.
As to GCUCCUUGCUUGAUUCUACTT against BC107364, the z-score was 0.649.
On to GGCAGUGGGAUUACAAUGATT against Med12, for which the z-score is 2.02 (active).
For the sequence GGGCACAAUUCAAAACUUATT against Pgm2, the z-score was 1.42.
For GGCUACCAUAGGUUUUAAUTT against Serinc4, the z-score was 0.946.
As for GGAACAGUCCUACUGAUAUTT against Cdkn1a, the z-score is -0.271.
As to GCGGAGGAUAGAGCAAAUUTT against Upf3b, the z-score was -0.0448.
GGACCUCACAGAUUAUGGGTT against Ebi3: the z-score is 0.693.
Take CCGUGUGGUCUGAUAAAAGTT against Fbxl8: the z-score was -0.714.
The value for GGCCUAUUGUAAAAACCCATT against Taf1b was -2.56 (active).
As for GGCGAACUGAAGGAUAUGGTT against Anapc5, the z-score is 0.835.
Turning to GGACGAUGUAUUGUUAUUGTT against Lrp10, the z-score is 1.49.
As for GGUCAAAACAUGUUGAAGGTT against B330016D10Rik, the z-score was 0.15.
As to GGUUUUUGUCCCAUCUUGGTT against Zc3h12d, the z-score was 0.228.
The value for GCAAGAAAAGGUGCUAUCUTT against Med4 was -0.314; that for GCCACUCACUAUGCUACUCTT against Pnpla2 was -2.62 (active).
Turning to GCUACACAUGGGAACUAACTT against 4631405J19Rik, the z-score is 1.51.
Regarding GCAUAUCGCUUUUGUGAGCTT against E2f6, the z-score was 2.31 (active).
Consider GGAUUGGUUCAUGACCUGATT against Trim52, for which the z-score was -0.814.
The same measure for CGCUGAAAUGGUGAAUAAATT against Recql: -0.0529.
As to CCUUUCCAAACACCUAUAATT against Sox6, the z-score is -1.2.
The same measure for GAUUCCAAGACAUUAAACATT against Fxn: 0.485; for CGCAUGACCUUCCAGAUGCTT against Myoz1: 0.49; for CCUAGUCCUGAUUUAUCAGTT against Ddx39b: -2.02 (active).
The value for GCAAUCUAUAAGAGGUACATT against Axin2 was 1.79; that for CGGUGGUCACUGUGAAAUGTT against Nr1h5 was 0.0152; that for GGAGGCAAAAAUGAUGCUATT against Slpi was 1.97.
The same measure for GGAGGAAAGAAAAGAUCCATT against Tie1: -0.102.
Turning to GUCAUCAUGAACCAAGAGATT against Olfr713, the z-score was -2.18 (active).
The same measure for CCCUCAUAACUAAUGCUGUTT against Pip5kl1: -0.276; for GGAGAAGAAGCUGGACCAGTT against Atp5o: 0.348.
The value for GCCUUGACAGAGGUAUUGATT against Ovgp1 was -1.46.

The record behind these values is PubChem BioAssay AID1508600 (Functional Genomics Laboratory (NCATS/FGL), 2020).
